A selection: hits, their analogues and other compounds. The true share with any hit is near 7.4%.
Rab9 promoter act = activators of Rab9 promoter | Huh7 Rab9 promoter-luciferase reporter, luminescence, 24 h | Potency, µM (titrated, usually from 9.22 µM), actives largely listed as activators | 320,000 compounds, 2.8% hits; note: nearly all actives have a fitted effect of over 60% in size
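Stable Rab9-luc Huh7, 1500 cells/well, 2 h settle; cmpd in DMSO, 24 h, 37 °C/5% CO2; luciferase reagent 10 min RT; luminescence.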
NPC1 promoter act = activates the NPC1 promoter | Huh7 NPC1 promoter luciferase reporter, 24 h | 320,000 compounds, 2.4% hits | Potency, µM (doses to about 9.22 µM), actives largely listed as activators; note: nearly all actives have a fitted effect of over 60% in size
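Luminescence from an NPC1 promoter-driven luciferase reporter in stably transfected Huh7 cells was measured after 24 h compound treatment at 37 °C, followed by 10 min ambient incubation with luciferase detection reagent.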
SMN2 splice up = enhancers of SMN2 splice variant expression; Potency, µM (doses to about 46.1 µM), actives largely listed as activators; HEK293 SMN2-luciferase splicing reporter, luminescence, 30-36 h; AID 1458; 210,000 compounds, 2.8% hits; note: nearly all actives have a fitted effect of over 55% in size
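HEK293 cells carry an SMN2 […]–luciferase reporter in which exon 7 inclusion puts luciferase in frame. Cells were plated 10-12 h before compound addition, then incubated 30-36 h at 37C. ONE-Glo luminescence was read; sodium butyrate at 4.5 mM final served as control.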
FLuc modulator = counter-screen for miR-21 project: firefly luciferase inhibitors or activators; purified FLuc, Km substrates, luminescence inhibition; Potency, µM (doses to about 57.5 µM), most hits filed as inhibitors; 360,000 compounds, 6.9% hits; note: nearly all actives have a fitted effect of over 55% in size
Target sequence (P08659 whole entry, looked up): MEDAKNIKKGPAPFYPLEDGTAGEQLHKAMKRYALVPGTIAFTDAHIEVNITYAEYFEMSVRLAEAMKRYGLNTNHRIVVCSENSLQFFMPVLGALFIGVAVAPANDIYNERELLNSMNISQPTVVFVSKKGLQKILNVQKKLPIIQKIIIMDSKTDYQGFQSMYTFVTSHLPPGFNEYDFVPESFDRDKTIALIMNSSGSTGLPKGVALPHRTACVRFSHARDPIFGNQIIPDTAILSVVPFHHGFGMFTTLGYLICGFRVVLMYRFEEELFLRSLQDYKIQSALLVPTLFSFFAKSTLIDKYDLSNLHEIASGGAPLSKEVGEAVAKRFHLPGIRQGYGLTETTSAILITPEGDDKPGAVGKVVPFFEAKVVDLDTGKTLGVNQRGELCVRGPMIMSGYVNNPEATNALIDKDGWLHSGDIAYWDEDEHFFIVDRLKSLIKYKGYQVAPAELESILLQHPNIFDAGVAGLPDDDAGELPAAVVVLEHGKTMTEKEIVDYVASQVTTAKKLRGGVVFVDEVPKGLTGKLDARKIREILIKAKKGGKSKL
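Purified P. pyralis luciferase, 10 nM final, with Km-level 10 uM D-luciferin and 10 uM ATP in 50 mM Tris acetate pH 7.5, 10 mM Mg acetate, 0.01% Tween-20, 0.05% BSA; 6-point qHTS titration about 60 µM downward; luminescence read.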
ELG1 genotoxic = inducers of genotoxicity in HEK293T ELG1-luciferase cells. Potency, µM (series often up to 46 µM), hits mostly activators. 330,000 compounds, 1.3% hits. HEK293T ELG1-luciferase reporter, luminescence, 16 h. AID 504466; note: nearly all actives have a fitted effect of over 60% in size
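DMSO vehicle served as control against compound-treated ELG1-luciferase HEK293T cells; exposure lasted 16 hr at 37 °C and 5% CO2, followed by ONE-Glo luminescence detection after 30 min.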
Of the large screens only hits and unclear results are named; the others gave an inactive call. Calls come from the whole dose curve; as a rule, active = well fitted curve in the direction sought with a large enough effect; inconclusive = small, poorly fitted or top-dose-only effect, or another doubt; inactive = no such curve, though single readings can be large; an effect the other way counts as inactive or inconclusive.

CCCOc1ccccc1C(=O)N1CCNC(=O)C1CC(=O)OC(C)C (stereo not drawn)	none (no result: SMN2 splice up)
CCOC(=O)C1CCN(c2ncnc3c2cnn3-c2ccc(OC)cc2)CC1	FLuc modulator inconclusive
O=C(O)/C=C/c1cn(-c2ccccc2)nc1-c1ccc(-c2ccc([N+](=O)[O-])cc2)o1	FLuc modulator 9.53µM (no result: SMN2 splice up)
Cc1ccc(C(=O)O/N=C(\N)c2ccc(Br)cc2)cc1	FLuc modulator 2.39µM, ELG1 genotoxic 12.6µM
O=C1CCC/C1=C/Nc1ccc(Cl)cc1	none
O=C(Nc1nc2c(F)cccc2s1)c1ccco1	Rab9 promoter act 1.1µM, NPC1 promoter act 1.1µM, FLuc modulator 4.8µM, ELG1 genotoxic 7.3µM (no result: SMN2 splice up)
Cc1cc(=O)[nH]c(SCc2ccccc2)n1	none (no result: SMN2 splice up)
COC(=O)c1sc(NC(=O)c2c(C)noc2C)nc1C	FLuc modulator 23.9µM, ELG1 genotoxic inconclusive (no result: SMN2 splice up)
CC(C)Cc1nnc(NC(=O)CCC(=O)NC2CCCCC2)s1	none (no result: SMN2 splice up)
CCOC(=O)c1cc(-c2ccc(C)cc2)n(CCC(=O)NCCc2ccc(C)cc2)c1C	none (no result: Rab9 promoter act, NPC1 promoter act, ELG1 genotoxic)
CCN(CC)S(=O)(=O)c1cccc(-c2cn3cc(C)ccc3n2)c1	FLuc modulator 4.78µM, ELG1 genotoxic inconclusive
CCOc1ccc(CCNC(=O)c2cc3c(=O)oc4ccc(C)cc4c3s2)cc1OCC	none (no result: Rab9 promoter act, NPC1 promoter act, ELG1 genotoxic)
O=C(Oc1ccccc1)N1CCC2(CC1)CCN(c1ccccc1)CC2	none (no result: Rab9 promoter act, NPC1 promoter act, FLuc modulator, ELG1 genotoxic)
O=C(N/N=C/c1cc(Br)c(Br)o1)c1ccc2c(c1)OCCO2	Rab9 promoter act 2.51µM, NPC1 promoter act inconclusive, FLuc modulator 12µM (no result: SMN2 splice up)
CC(=O)Nc1cccc(NC(=O)CSc2nnc(NC(=O)C3CC3)s2)c1	FLuc modulator inconclusive (no result: SMN2 splice up)
CCOC(=O)Cn1c(=O)oc2cc(S(=O)(=O)N3CCN(c4cccc(C)c4C)CC3)ccc21	none (no result: Rab9 promoter act, NPC1 promoter act, ELG1 genotoxic)
COC(=O)c1ccc2nc(Nc3nc4ccc(F)cc4s3)sc2c1	FLuc modulator 4.8µM, ELG1 genotoxic inconclusive
CC(C)c1ccc(C(=O)CN2C(=O)NC3(CCc4ccccc43)C2=O)cc1 (stereo not drawn)	none (no result: Rab9 promoter act, NPC1 promoter act, SMN2 splice up, FLuc modulator)
COc1ccc(-c2cn3c(n2)sc2cc(C(=O)Nc4ccc(C)cc4C)ccc23)cc1	none (no result: Rab9 promoter act, NPC1 promoter act, SMN2 splice up, ELG1 genotoxic)
Cc1ccc(-n2nnc3ccccc3c2=O)cc1C	Rab9 promoter act 3.55µM, NPC1 promoter act inconclusive, SMN2 splice up 14.1µM, ELG1 genotoxic inconclusive
Cc1cccc(OCC(=O)N2CCC(c3ccccc3)C2)c1 (stereo not drawn)	Rab9 promoter act 2.8µM, NPC1 promoter act 3.2µM, SMN2 splice up 16µM, FLuc modulator 13µM, ELG1 genotoxic 21µM
Cc1ccc(NC(=S)c2nc3ccccc3[nH]2)cc1	Rab9 promoter act 0.63µM, NPC1 promoter act 4µM, SMN2 splice up 28µM, FLuc modulator 0.67µM, ELG1 genotoxic inconclusive
Cc1ccc(OCC(=O)NCCCNC(=O)c2ccccn2)cc1C	none (no result: SMN2 splice up)
COCCn1c(C)cc(/C=N/NC(=O)c2cc3ccccc3cc2O)c1C	FLuc modulator 15µM (no result: SMN2 splice up)
O=C(c1ccncc1)N1N=C(c2ccc(Cl)cc2)CC1c1ccccc1O (stereo not drawn)	FLuc modulator 16.9µM, ELG1 genotoxic inconclusive (no result: SMN2 splice up)
Cc1cccc(-n2ncc3c(N4CCCCCC4)ncnc32)c1	FLuc modulator 0.601µM (no result: Rab9 promoter act, NPC1 promoter act, SMN2 splice up, ELG1 genotoxic)
CC(C)(C)c1ccc(COc2ccsc2C(=O)O)cc1	Rab9 promoter act inconclusive, FLuc modulator 15.1µM
Clc1nnc(N/N=C/c2ccccc2)c2ccccc12	Rab9 promoter act inconclusive, SMN2 splice up 17.8µM, FLuc modulator 2.69µM, ELG1 genotoxic 7.08µM
O=C(Nc1cc(Cl)ccc1O)c1cc(-c2ccco2)on1	FLuc modulator inconclusive, ELG1 genotoxic 21µM (no result: SMN2 splice up)
O=C(Nc1ccc(Br)cc1)N1CCCC(O)C1 (stereo not drawn)	none
C=CCn1c(C)cc(C(=O)CN2C(=O)NC3(CCCc4ccccc43)C2=O)c1C (stereo not drawn)	FLuc modulator 19µM
Cc1ccc(NC(=S)N2CCCC(c3nc4ccccc4[nH]3)C2)cc1 (stereo not drawn)	none
CC(C)N=c1scc(-c2cccs2)n1/N=C/c1ccc(O)c(O)c1O	FLuc modulator 23.9µM, ELG1 genotoxic inconclusive
CC1(C)CC(=O)C(N=Nc2cccnc2)=C(O)C1	none (no result: SMN2 splice up)
O=C(C1CCCC1)N1CCC(CC2CC(c3cccc(Br)c3)=NO2)(C(=O)NCC2CCCCC2)CC1 (stereo not drawn)	none (no result: SMN2 splice up)
CCC(CCC(=O)NNC(=O)Cc1ccc([N+](=O)[O-])cc1)C(=O)O (stereo not drawn)	none (no result: SMN2 splice up)
Cc1ccc(OCC(=O)NCC(=O)OCc2cc(=O)n3nc(C)sc3n2)cc1	none (no result: Rab9 promoter act, NPC1 promoter act, SMN2 splice up, ELG1 genotoxic)
